Several values for one entry are separate records, joined by “and”; a condition that tells them apart may be missing. Equal entries are not always repeated. Records with an inconclusive call do not appear. A structure can be active in one record and inactive in another. Activity calls are given as the source filed them. Unless noted, calls follow the shape of the dose curve; as a rule, active = well fitted curve in the direction sought with a large enough effect in the repeat runs; inconclusive = weak or mixed curves; inactive = no such curve, though single readings can be large; an effect the other way counts as inactive or inconclusive.

Test [1] in a line: qHTS assay to identify aromatase inhibitors - cell viability counter screen (AID 743084).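 Also: cells stimulated with testosterone during compound exposure; nearly all actives have a fitted effect of over 55% in size.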 Also: potency is read from the fitted curve at half-maximal effect. Background: In qHTS, concentration-response curves come from the screen itself.
Test [2] concerns the target Aryl hydrocarbon receptor (Homo sapiens) (UniProt P35869). As to the kind of experiment: qHTS assay to identify small molecule that activate the aryl hydrocarbon receptor (AhR) signaling pathway (AID 743085). Also: nearly all actives have a fitted effect of over 15% in size. Also: potency is read from the fitted curve at half-maximal effect.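 As to activation: HG2L7.5c1 human HepG2 liver cells with stably integrated DRE-driven firefly reporter; series mostly up to about 70 µM.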 In a few lines:
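Luminescence (ONE-Glo) from a dioxin-responsive-element luciferase reporter in HG2L7.5c1 HepG2 cells after 24 hr compound exposure at 37C; viability measured by CellTiter-Fluor fluorescence beforehand.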

A short description of test [3]: qHTS assay to identify small molecule that activate the aryl hydrocarbon receptor (AhR) signaling pathway - cell viability counter screen (AID 743086). Also: nearly all actives have a fitted effect of over 45% in size. Also: potency is read from the fitted curve at half-maximal effect. In a few lines: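 HepG2-AhR-luc (HG2L7.5c1) cells, 4000/well, were preincubated 5 h at 37C, exposed to compound in qHTS format for 24 hr at 37C, then given CellTiter-Fluor for 30 min; viability was read as fluorescence in the reporter wells.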

Test [4] can be described thus: qHTS assay for small molecule agonists of the antioxidant response element (ARE) signaling pathway - cell viability counter screen (AID 743203; calls by dose curve; also: nearly all actives have a fitted effect of over 55% in size; also: potency is read from the fitted curve at half-maximal effect). The gist of the method:
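Seeded at 2,000 cells/well, ARE-bla HepG2 cells were incubated 5 hrs before compound addition. After 16 hrs of treatment at 37C with 5% CO2, CellTiter-Glo reagent was added and luminescence read 30 min later.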

Test [5] in a line: qHTS assay for small molecule activators of the heat shock response signaling pathway - cell viability counter screen (AID 743209). Also: nearly all actives have a fitted effect of over 50% in size. Also: potency is read from the fitted curve at half-maximal effect. The gist of the method: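 First, HSE-bla HeLa cells were seeded at 1500 cells/well and kept overnight at 37 C. Next, compounds were pinned in and incubated 5 h. After the FRET substrate step, CellTiter-Glo was added and luminescence read 30 min later.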

A short description of test [6]: qHTS assay to identify small molecule agonists of the farnesoid-X-receptor (FXR) signaling pathway - cell viability counter screen (AID 743218). Also: nearly all actives have a fitted effect of over 45% in size. Also: potency is read from the fitted curve at half-maximal effect. In a few lines: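 Cytotoxicity counter-screen run in parallel, same wells: FXR-UAS-bla HEK 293T cells dosed 16 h at 37 C, viability read by CellTiter-Glo luminescence after 30 min at room temperature.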
Test [7] deals with Bile acid receptor (Homo sapiens) (UniProt Q96RI1). Nature of the test: qHTS assay to identify small molecule agonists of the farnesoid-X-receptor (FXR) signaling pathway (AID 743220; active = well fitted activation curve with a large enough effect in the signal ratio in the repeat runs, not every such curve was filed as active; the % refers to the signal ratio). The gist of the method:
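Beta-lactamase reporter under UAS control in GeneBLAzer FXR HEK 293T cells (5000/well) measured with LiveBLAzer FRET substrate after 2 h at room temperature. Compound exposure lasted 16 h at 37C.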

Test [8] in a line: qHTS assay to identify small molecule antagonists of the farnesoid-X-receptor (FXR) signaling pathway - cell viability counter screen (AID 743221; active = well fitted cell-killing curve with a large enough effect in the repeat runs, not every such curve was filed as active; also: nearly all actives have a fitted effect of over 50% in size). In a few lines:
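Cytotoxicity counter screen run in the FXR-bla reporter wells: HEK 293T cells exposed to compound with 50 uM (final) chenodeoxycholic acid for 16 h, 37 C, then viability measured by CellTiter-Glo luminescence after 30 min, room temperature.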

A short description of test [9]: qHTS assay to identify small molecule antagonists of the peroxisome proliferator-activated receptor gamma (PPARg) signaling pathway - cell viability counter screen (AID 743194). Also: nearly all actives have a fitted effect of over 55% in size. Also: potency is read from the fitted curve at half-maximal effect. The gist of the method:
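PPARg-UAS-bla HEK293H cells were plated, rested 5 h at 37 C, then treated with compounds plus rosiglitazone (50 nM final) for 17 h at 37 C; viability was then read by CellTiter-Glo luminescence after 30 min at room temperature.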

The nature of test [10]: qHTS assay for small molecule activators of the heat shock response signaling pathway (AID 743210; active = well fitted activation curve with a large enough effect in the signal ratio in the repeat runs, with a control signal flat, not every such curve was filed as active; the % refers to the signal ratio; also: series mostly up to about 63 µM). The gist of the method:
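HSE-bla HeLa cells (beta-lactamase reporter under heat shock response elements) were exposed to compounds for 5 h at 37 C, then loaded with LiveBLAzer B/G FRET substrate for 2.5 h at room temperature before fluorescence reading.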

Test [11] is described as follows: qHTS assay to identify small molecule agonists of the peroxisome proliferator-activated receptor delta (PPARd) signaling pathway - cell viability counter screen (AID 743211). Also: nearly all actives have a fitted effect of over 55% in size. Also: potency is read from the fitted curve at half-maximal effect. The gist of the method: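 Viability was measured as CellTiter-Glo luminescence (30 min, room temperature) in the same wells as the beta-lactamase readout. GeneBLAzer PPARd UAS-bla HEK293H cells received compound after 5 h plating and were incubated 17 h at 37 C.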

The target of test [12] is Peroxisome proliferator-activated receptor delta (Homo sapiens) (UniProt Q03181). As to the kind of experiment: qHTS assay to identify small molecule antagonists of the peroxisome proliferator-activated receptor delta (PPARd) signaling pathway (AID 743215; active = well fitted inhibition curve with a large enough effect in the signal ratio in the repeat runs, not every such curve was filed as active; the % refers to the signal ratio;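 also: cells stimulated with agonist L165041 at 300 nM final during compound exposure; series mostly up to about 62 µM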). In a few lines:
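Inhibition of L165041-driven (300 nM final) PPARd signaling is scored in HEK293H UAS-bla cells. Exposure lasts 17 h at 37 C; beta-lactamase activity is then read by FRET substrate fluorescence after 2 h at room temperature.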

In test [13] the target is Peroxisome proliferator-activated receptor gamma (Homo sapiens) (UniProt P37231). As to the kind of experiment: qHTS assay to identify small molecule agonists of the peroxisome proliferator-activated receptor gamma (PPARg) signaling pathway (AID 743094; active = well fitted activation curve with a large enough effect in the signal ratio in the repeat runs, not every such curve was filed as active; the % refers to the signal ratio). In a few lines: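 Quantitative HTS agonist mode: stable HEK293H line with UAS-beta-lactamase reporter under PPARg control, 17 h compound exposure at 37C, fluorescence after 1 h FRET substrate loading at room temperature.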
Peroxisome proliferator-activated receptor gamma (Homo sapiens), sequence (P37231 whole entry, looked up): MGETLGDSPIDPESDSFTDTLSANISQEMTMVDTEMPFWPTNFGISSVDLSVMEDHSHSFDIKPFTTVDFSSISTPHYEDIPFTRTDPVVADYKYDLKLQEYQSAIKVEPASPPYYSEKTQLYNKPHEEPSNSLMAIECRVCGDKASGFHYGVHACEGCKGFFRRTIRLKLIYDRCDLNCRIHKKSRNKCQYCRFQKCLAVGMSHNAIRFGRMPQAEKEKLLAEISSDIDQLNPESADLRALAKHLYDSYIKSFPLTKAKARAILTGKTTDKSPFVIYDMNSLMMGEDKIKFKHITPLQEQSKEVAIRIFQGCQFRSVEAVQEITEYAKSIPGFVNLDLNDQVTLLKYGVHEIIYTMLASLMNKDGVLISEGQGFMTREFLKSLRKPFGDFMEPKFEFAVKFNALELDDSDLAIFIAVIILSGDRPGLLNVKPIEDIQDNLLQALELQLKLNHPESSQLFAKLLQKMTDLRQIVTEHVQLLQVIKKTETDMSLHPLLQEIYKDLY

For test [14], the target named is Peroxisome proliferator-activated receptor delta (Homo sapiens) (UniProt Q03181). Nature of the test: qHTS assay to identify small molecule agonists of the peroxisome proliferator-activated receptor delta (PPARd) signaling pathway (AID 743212; calls by dose curve). In a few lines: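 GeneBLAzer PPARd UAS-bla HEK293H cells (beta-lactamase reporter under UAS control), plated and rested 5 h at 37 C, then exposed to compounds in DMSO at 37 C; LiveBLAzer B/G FRET substrate added, 2 h room temperature, fluorescence read.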
Peroxisome proliferator-activated receptor delta (Homo sapiens), sequence (Q03181 whole entry, looked up): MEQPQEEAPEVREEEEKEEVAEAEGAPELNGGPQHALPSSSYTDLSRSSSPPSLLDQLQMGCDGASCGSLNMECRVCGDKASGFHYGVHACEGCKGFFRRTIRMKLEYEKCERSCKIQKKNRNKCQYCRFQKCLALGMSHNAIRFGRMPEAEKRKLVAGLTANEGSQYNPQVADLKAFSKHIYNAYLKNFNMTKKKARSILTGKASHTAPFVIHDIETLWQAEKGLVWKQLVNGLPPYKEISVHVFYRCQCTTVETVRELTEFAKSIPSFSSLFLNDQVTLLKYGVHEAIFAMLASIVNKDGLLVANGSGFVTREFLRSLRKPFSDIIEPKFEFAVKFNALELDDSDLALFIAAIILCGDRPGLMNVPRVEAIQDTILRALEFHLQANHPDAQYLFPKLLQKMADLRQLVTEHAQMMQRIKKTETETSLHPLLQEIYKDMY

Test [15] can be described thus: qHTS assay to identify small molecule antagonists of the peroxisome proliferator-activated receptor delta (PPARd) signaling pathway - cell viability counter screen (AID 743213). Also: nearly all actives have a fitted effect of over 50% in size. Also: potency is read from the fitted curve at half-maximal effect. The gist of the method:
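Viability counter-screen, qHTS format: PPARd-bla HEK293H, L165041 300 nM final, 17 h compound exposure at 37 C, CellTiter-Glo luminescence after 30 min RT.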

Test [16] addresses Bile acid receptor (Homo sapiens) (UniProt Q96RI1). Nature of the test: qHTS assay to identify small molecule antagonists of the farnesoid-X-receptor (FXR) signaling pathway (AID 743217; active = well fitted inhibition curve with a large enough effect in the signal ratio in the repeat runs, not every such curve was filed as active; the % refers to the signal ratio; also: potency is read from the fitted curve at half-maximal effect). In a few lines: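 Antagonist mode against 50 uM (final) chenodeoxycholic acid stimulation in FXR-bla HEK 293T cells, 16 h at 37 °C. Inhibition detected as reduced beta-lactamase activity via LiveBLAzer B/G FRET fluorescence after 2 h at room temperature.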

Test [17] deals with Vitamin D3 receptor (Homo sapiens) (UniProt P11473). As to the kind of experiment: qHTS assay to identify small molecule agonists of the vitamin D receptor (VDR) signaling pathway (AID 743222; calls by dose curve). In a few lines: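 Quantitative HTS agonist-mode screen: compounds in DMSO were pin-transferred onto VDR-bla cells and incubated 16 h at 37C, 5% CO2. Reporter activity was detected with LiveBLAzer B/G FRET substrate after 2 h at room temperature.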
Vitamin D3 receptor (Homo sapiens), sequence (P11473 whole entry, looked up): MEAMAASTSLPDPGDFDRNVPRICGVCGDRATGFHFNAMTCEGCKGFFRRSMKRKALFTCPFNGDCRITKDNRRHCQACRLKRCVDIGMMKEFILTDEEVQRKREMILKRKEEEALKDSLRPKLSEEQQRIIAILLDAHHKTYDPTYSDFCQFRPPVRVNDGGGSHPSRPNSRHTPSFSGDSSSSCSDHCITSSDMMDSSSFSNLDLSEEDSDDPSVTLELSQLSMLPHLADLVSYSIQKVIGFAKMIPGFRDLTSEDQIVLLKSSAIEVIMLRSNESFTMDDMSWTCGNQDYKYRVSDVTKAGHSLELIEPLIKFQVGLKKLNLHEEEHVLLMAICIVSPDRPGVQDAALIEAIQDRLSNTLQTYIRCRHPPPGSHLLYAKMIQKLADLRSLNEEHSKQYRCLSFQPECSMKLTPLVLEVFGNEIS

Test [18] is described as follows: qHTS assay for small molecule agonists of the antioxidant response element (ARE) signaling pathway (AID 743202; active = well fitted activation curve with a large enough effect in the signal ratio in the repeat runs, not every such curve was filed as active; the % refers to the signal ratio; also: potency is read from the fitted curve at half-maximal effect). The gist of the method: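 Read-out: LiveBLAzer B/G FRET substrate fluorescence after 2 h at room temperature, following 16 h compound treatment at 37 C of HepG2 cells carrying an ARE-driven beta-lactamase reporter.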
Test [19] concerns the target Peroxisome proliferator-activated receptor gamma (Homo sapiens) (UniProt P37231). Nature of the test: qHTS assay to identify small molecule antagonists of the peroxisome proliferator-activated receptor gamma (PPARg) signaling pathway (AID 743191; calls by dose curve; also: nearly all actives have a fitted effect of over 30% in size; also: potency is read from the fitted curve at half-maximal effect). In a few lines:
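GeneBLAzer PPARg UAS-bla HEK293H cells carrying a UAS-driven beta-lactamase reporter were plated at 3000 cells/well, preincubated 5 h at 37C, then given compound for 17 h at 37C; LiveBLAzer B/G FRET substrate was read after 1 h at room temperature.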

Test [20] has as its target Vitamin D3 receptor (Homo sapiens) (UniProt P11473). As to the kind of experiment: qHTS assay to identify small molecule antagonists of the vitamin D receptor (VDR) signaling pathway (AID 743223; active = well fitted inhibition curve with a large enough effect in the signal ratio in the repeat runs, not every such curve was filed as active; the % refers to the signal ratio). The gist of the method: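 Antagonist mode: compound added to VDR-bla cells alongside agonist 1alpha,25-dihydroxyvitamin D3 (3 nM final), incubation 16 h at 37C. Read-out is LiveBLAzer FRET fluorescence, 2 h at room temperature.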

Bile acid receptor (Homo sapiens), sequence (Q96RI1 whole entry, looked up): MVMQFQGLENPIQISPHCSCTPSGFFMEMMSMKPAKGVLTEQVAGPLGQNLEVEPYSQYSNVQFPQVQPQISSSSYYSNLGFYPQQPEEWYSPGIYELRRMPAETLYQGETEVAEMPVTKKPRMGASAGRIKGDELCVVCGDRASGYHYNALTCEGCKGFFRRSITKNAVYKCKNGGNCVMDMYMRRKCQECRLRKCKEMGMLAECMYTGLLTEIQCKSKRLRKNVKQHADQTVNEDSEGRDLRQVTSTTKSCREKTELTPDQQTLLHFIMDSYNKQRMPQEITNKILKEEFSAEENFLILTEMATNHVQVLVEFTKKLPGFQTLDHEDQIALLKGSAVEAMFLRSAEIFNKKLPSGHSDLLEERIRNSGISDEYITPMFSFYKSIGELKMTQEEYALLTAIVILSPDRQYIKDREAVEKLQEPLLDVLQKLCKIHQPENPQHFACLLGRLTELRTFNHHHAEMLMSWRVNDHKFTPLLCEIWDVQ
Aryl hydrocarbon receptor (Homo sapiens), sequence (P35869 whole entry, looked up): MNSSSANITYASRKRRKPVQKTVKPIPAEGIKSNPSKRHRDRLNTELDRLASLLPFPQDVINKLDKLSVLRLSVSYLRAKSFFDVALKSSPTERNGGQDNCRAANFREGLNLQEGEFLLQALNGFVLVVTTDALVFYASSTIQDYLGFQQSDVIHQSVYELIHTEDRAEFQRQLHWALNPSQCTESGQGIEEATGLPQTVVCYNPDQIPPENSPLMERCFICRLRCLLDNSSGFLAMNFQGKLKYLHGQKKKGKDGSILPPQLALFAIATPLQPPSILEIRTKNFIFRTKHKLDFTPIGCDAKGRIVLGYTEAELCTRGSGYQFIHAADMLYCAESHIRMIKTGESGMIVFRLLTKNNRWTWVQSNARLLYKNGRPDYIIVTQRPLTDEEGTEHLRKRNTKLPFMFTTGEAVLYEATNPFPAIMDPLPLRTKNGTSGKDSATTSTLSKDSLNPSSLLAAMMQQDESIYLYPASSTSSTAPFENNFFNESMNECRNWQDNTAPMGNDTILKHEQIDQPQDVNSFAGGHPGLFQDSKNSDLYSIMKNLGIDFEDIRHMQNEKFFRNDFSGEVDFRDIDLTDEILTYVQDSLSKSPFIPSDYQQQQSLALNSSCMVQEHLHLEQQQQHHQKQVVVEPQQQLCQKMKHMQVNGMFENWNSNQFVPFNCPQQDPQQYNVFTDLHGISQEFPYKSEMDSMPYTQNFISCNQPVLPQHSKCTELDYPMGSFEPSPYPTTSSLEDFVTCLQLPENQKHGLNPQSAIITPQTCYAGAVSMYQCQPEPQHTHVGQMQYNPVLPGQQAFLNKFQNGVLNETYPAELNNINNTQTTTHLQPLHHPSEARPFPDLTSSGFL

As for `O=[N+]([O-])c1cc(C2CCCCC2)c(O)c([N+](=O)[O-])c1`, the Potency was 17.2 µM (active) in test [1], 30.5 µM (active) in test [3] and 24.3 µM (active) in test [4]. Besides, the Potency result in [2], in [5], in [6], in [7] and in [8] was “inactive” each time.

Consider `CC(C)c1nc(CN(C)C(=O)N[C@H](C(=O)N[C@@H](Cc2ccccc2)C[C@H](O)[C@H](Cc2ccccc2)NC(=O)OCc2cncs2)C(C)C)cs1`, for which the Potency result in test [1] is “inactive and 23.7 µM (active)”; in [3], “inactive and 13.3 µM (active)”; in [11], 29.8 µM (active). In addition, the Potency result in [2], in test [9], in test [4], in test [5], in test [10] and in test [12] was “inactive” each time. Moreover, the Potency result in [7] is “inactive”.

As for `CC(=O)Oc1ccc([N+](=O)[O-])cc1CCl`, the Potency in test [1] is 27.3 µM (active). Moreover, the Potency entry in test [2], in [13], in [9], in [5], in test [10] and in test [11] was “inactive” throughout. In addition, the Potency result in test [14], in test [15], in test [12], in test [16] and in [7] was “inactive” throughout.

As for `CCCCCCCCCCCCCCN(CCO)CCO`, the Potency was 43.3 µM (active) in test [1]; 43.6 µM (active) in [9]; 61.1 µM (active) in [4]; 24.5 µM (active) in [5]; 43.6 µM (active) in [11]; 49 µM (active) in [15]. Moreover, the Potency in test [16] was 49 µM (active). The Potency result in [2], in test [3] and in test [17] was “inactive” throughout.

As for `CCOc1cccc(-n2cc(C(=O)N3CCN(c4cc(C(=O)O)c5ccccc5c4)CC3)nc2-c2ccc(C)cc2)c1`, the Potency entry in test [1], in test [2], in test [3], in [5], in test [12] and in test [16] was “inactive” throughout. For the same molecule, the Potency entry in [8] was “inactive”. The Potency in test [9] is 18.6 µM (active); in [18], 9.25 µM (active); in test [11], 37.1 µM (active); in [6] it was 46.7 µM (active).

For `CC1(C)[C@H](C(=O)O)N2C(=O)C[C@H]2S1(=O)=O`, the Potency entry in [1], in test [2], in test [3], in test [9], in [4] and in test [10] was “inactive” each time. Moreover, the Potency entry in [11], in test [15], in [6], in [7] and in test [8] was “inactive” throughout.

For `CCOC(=O)c1ccccc1C(=C1C=C(Br)C(=O)C(Br)=C1)c1cc(Br)c(O)c(Br)c1`, the Potency result in [1], in [2], in [3], in [4], in [11] and in test [15] was “inactive” throughout. The Potency entry in test [17] was “inactive”.

For the molecule `C/C=C(/C(=C/C)c1ccc(O)cc1)c1ccc(O)cc1`, the Potency entry in [1], in test [2], in test [13], in test [4], in test [14] and in test [7] was “inactive” throughout. Further, the Potency entry in test [17] is “inactive”. For the same molecule, the Potency in test [19] is 29.8 µM (active); in [18] it was 15 µM (active).

As for `CC(C)C=O`, the Potency entry in [1], in [2], in [3], in test [9], in test [18] and in test [4] was “inactive” throughout. Besides, the Potency result in test [5], in test [11], in [15], in [6], in [8] and in [20] was “inactive” throughout.

As to `Clc1cc(Cl)nc(Cl)n1`, the Potency entry in [1], in test [2], in test [3], in [5], in test [10] and in [11] was “inactive” in each case. Moreover, the Potency entry in [14], in test [15], in test [16], in test [7], in test [8] and in test [17] was “inactive” throughout. In addition, in test [20], the Potency result is “inactive”. The Potency in test [9] was 49.6 µM (active).

As to `CC1CC(OC(=O)C(O)c2ccccc2)CC(C)(C)N1C` (configuration not stated), the Potency result in test [1], in test [2], in [3], in test [9], in test [18] and in test [4] was “inactive” throughout. Also, the Potency result in test [5], in test [10], in test [11], in [14], in test [12] and in [8] was “inactive” each time.

Turning to `C=COCC(C)C`, the Potency entry in test [1], in test [2], in [3], in [19], in [18] and in [4] was “inactive” each time. Moreover, the Potency entry in [5], in test [10], in [11], in test [14], in [15] and in [16] was “inactive” throughout. For the same molecule, the Potency entry in test [7], in test [8], in test [17] and in test [20] was “inactive” each time.

On to `CCOC(=O)C1=C(C)NC(C)=C(C(=O)OC)C1c1cccc(Cl)c1Cl` (configuration not stated), for which the Potency entry in test [1], in test [3], in test [19], in [9], in [5] and in test [11] was “inactive” each time. For the same molecule, the Potency entry in test [15], in test [12] and in test [16] was “inactive” each time. Further, in [2], the Potency is 1.88 µM (active).

Take `CCC(OCCCOC)OC(C)=O` (configuration not stated): the Potency entry in test [1], in [2], in test [3], in test [9], in test [18] and in test [4] was “inactive” throughout. Besides, the Potency result in test [5], in [10], in test [11], in test [14], in [15] and in test [6] was “inactive” each time. The Potency result in test [8], in [17] and in test [20] was “inactive” throughout.

(Values after PubChem BioAssay (Tox21).)
